Screening results (PubChem)
phage Ecoli inh – growth loss of phage-infected E. coli, primary screen, RecBCD inhibitor project, absorbance, with phage, HTS; inhibition, % at 11.9 µM; hit rate 0.26% among 360,000; in the data active means inhibition above about 11%
AddAB inh – growth inhibition of E. coli expressing H. pylori AddAB, primary screen, AddAB inhibitor project, absorbance; inhibition, % at 11.9 µM; hit rate 0.29% among 330,000; in the data active means inhibition above about 12%
E coli growth-1 – E. coli growth inhibition, primary screen, OD600; hit rate 0.21% among 330,000; OD600 absorbance (no concentration beside the values); Escherichia coli growth, 23 h; active compounds read low; AID 1053175, 2014;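 active means OD600 absorbance below the run mean of sample wells minus 3.6 SD, in any replicate, cut at about 0.56 in these data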
E coli growth-2 – E. coli V3065 growth inhibition, primary screen, counter-screen for AddAB inhibitor project, absorbance, OD600. 18 h. inhibition, % at 11.9 µM. hit rate 0.27% among 330,000. AID 449728, 2010;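 active means inhibition above the campaign's mean inhibition across all tested compounds plus 3 SD, cut at about 9.9% in these data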;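 further: uninfected addAB+ strain grown without phage in ampicillin broth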
Tat transport – E. coli Tat export inhibitors, primary screen, MC4100, TorA-mCherry reporter, fluorescence, single point; hit rate 0.036% among 340,000; inhibition, % at 10 µM;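 active means mean replicate inhibition at least 50% and at least half of replicates individually reaching 50%; inconclusive means only one of the two criteria met; inactive means neither criterion met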;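 further: exported cargo escapes ClpAP degradation while cytoplasmic cargo is degraded and loses fluorescence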
AddAB confirm – growth loss of phage-infected E. coli expressing H. pylori AddAB, confirmation, AddAB inhibitor project, absorbance, E. coli V3065, T4 phage, triplicate; shares compounds with AddAB inh; OD; T4 phage with gene 2 nonsense mutations; inhibition, % at 11.9 µM; hit rate 64% among 880;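 active means mean inhibition above a set limit taken from the earlier primary screen, cut at about 13% in these data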;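 further: higher means less bacterial growth since AddAB block lets phage replicate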
RecBCD counter – growth loss of RecBCD+ E. coli with mutant T4 phage, counter-screen for AddAB inhibitor project, absorbance, V66 E. coli | inhibition, % at 11.9 µM | hit rate 73% among 880 | AID 488955, 2010 | OD growth | shares compounds with AddAB inh;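 active means mean inhibition above the mean of solvent-only control wells plus 3 SD, cut at about 4% in these data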;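 further: optical density read after an 18 h incubation at 37 °C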
Bact viability – bacterial viability inhibition counter-screen, confirmation, counter-screen for AddAB inhibitor project, absorbance. shares compounds with AddAB inh. absorbance (AddAB counterscreen). inhibition, % at 11.9 µM. hit rate 35% among 880. AID 488956, 2010; in the data active means inhibition above about 25%
RecBCD conf – growth loss of phage-infected RecBCD+ E. coli, confirmation, RecBCD inhibitor project, absorbance, E. coli V66, T4 gene 2 phage; AID 651982, 2013; E. coli V66 + T4 2- phage, growth OD; shares compounds with phage Ecoli inh; hit rate 45% among 890; inhibition, % at 11.9 µM;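 active means mean inhibition over triplicates exceeding the hit threshold derived in the original primary screen, cut at about 11% in these data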
Ecoli viability – E. coli viability inhibition, counter-screen for RecBCD inhibitor project, absorbance, high throughput. shares compounds with phage Ecoli inh. absorbance (OD) growth. inhibition, % at 11.9 µM. hit rate 29% among 890; in the data active means inhibition above about 20%;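 further: E. coli strain V66 grown with compound alone and no phage infection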
AddAB phage OD – growth loss of phage-infected AddAB-carrying E. coli, confirmation, counter-screen for RecBCD inhibitor project, absorbance, E. coli V3065, T4 phage. shares compounds with phage Ecoli inh. E. coli expressing H. pylori AddAB + T4 phage, OD growth; gene 2 mutant T4, recBCD-deleted host. inhibition, % at 11.9 µM. hit rate 45% among 890;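 active means mean inhibition above the solvent-only control wells' mean plus 3 SD, cut at about 22% in these data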;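 further: higher means less bacterial growth from phage killing when AddAB is blocked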
A number is an active result; n = inactive; u = inconclusive; x = not tested or not shown. Rows were chosen to be rich in hits. Some 0.5% of all compounds tested hit in one or more screens of this group.

SMILES	phage Ecoli inh	AddAB inh	E coli growth-1	E coli growth-2	Tat transport	AddAB confirm	RecBCD counter	Bact viability	RecBCD conf	Ecoli viability	AddAB phage OD
O=C(Cc1ccc2c(c1)OCO2)NN=Cc1ccc([N+](=O)[O-])o1	13	27	n	9.9	n	99	8.4	n	n	n	37
CCC(=O)Nc1sc(Cc2ccc3c(c2)OCO3)c(C)c1C(N)=O	n	n	n	n	n	x	x	x	x	x	x
CCCCC(=O)NNC(=S)NC(=O)c1ccc(C)cc1	n	n	n	n	n	x	x	x	x	x	x
Cc1ccnc(NCc2cc(Cl)ccc2O)c1	n	x	x	x	x	x	x	x	x	x	x
COc1ccccc1NC(=O)CSc1nnc(CCC(=O)Nc2ccccc2F)n1C	n	n	n	n	n	x	x	x	x	x	x
C/C(=N\Nc1ccc2nncn2n1)c1ccccn1	32	31	x	27	x	22	29	n	18	27	n
O=C(CNC(=O)c1ccccc1)N/N=C/c1ccc([N+](=O)[O-])o1	20	28	x	23	n	98	10	29	15	n	82
COc1nsnc1NS(=O)(=O)c1ccc(NC(=S)NC(=O)c2ccncc2)cc1	29	74	0.068	62	n	76	24	34	14	n	33
CCc1nnc(NS(=O)(=O)c2ccc(N=Cc3c(C)[nH]n(-c4ccc(C)c(C)c4)c3=O)cc2)s1	11	16	x	12	n	n	4.5	n	n	n	23
CNC(=S)N1CCN(c2c(F)cc3c(=O)c(C(=O)O)cn(C4CC4)c3c2OC)CC1C (configuration not stated)	100	101	0.045	99	73	100	101	99	101	103	103
CC1(c2ccc(Cl)cc2Cl)NC(=O)N(CC(=O)NCCC2=CCCCC2)C1=O (configuration not stated)	n	x	x	x	x	x	x	x	x	x	x
CCCNC(=O)c1ccc2c(=O)c(O)c(-c3ccc(Cl)c([N+](=O)[O-])c3)[nH]c2c1	16	14	x	11	n	n	13	n	n	n	n
Nc1nc(SCc2ccccc2)c2[nH]cnc2n1	n	n	n	n	n	x	x	x	x	x	x
COc1ccc(/C=N\NC(=O)c2cc(O)c(O)c(O)c2)cc1COc1ccc(C(=O)OCC(C)C)cc1	12	15	x	10	n	n	8.8	n	n	n	n
O=C1OC(CN2CCOCC2)CN1N=Cc1ccc([N+](=O)[O-])o1 (configuration not stated)	86	98	0.064	99	n	100	81	100	64	83	100
O=C(CNc1ccccc1)N/N=C/c1ccc([N+](=O)[O-])o1	12	17	x	16	n	84	12	28	n	n	59
S=c1nc[nH]c2nc[nH]c12	25	80	n	24	n	63	24	50	37	40	71
O=C(N/N=C/c1ccc(O)c(O)c1O)/C(=C/c1ccc([N+](=O)[O-])cc1)NC(=O)c1ccccc1	15	16	x	20	n	n	9.5	n	n	n	n
O=C1CN(/N=C/c2ccc([N+](=O)[O-])o2)C(=O)N1	77	99	x	99	x	100	40	101	49	72	100
CN(C)CCCN1C(=O)c2oc3ccccc3c(=O)c2C1c1cccs1 (configuration not stated)	n	n	n	n	n	x	x	x	x	x	x
O=[N+]([O-])c1ccc(-c2ccn[nH]2)o1	98	100	0.062	100	u	102	100	101	105	106	106
CC1CCN(C(=O)c2ccc(CNS(=O)(=O)c3ccc(C(C)(C)C)cc3)cc2)CC1	n	n	n	n	n	x	x	x	x	x	x
O=C(O)CCCCCn1c(SCC(=O)c2ccc(O)c(O)c2)nc2ccsc2c1=O	n	n	n	n	n	x	x	x	x	x	x
COc1nsnc1NS(=O)(=O)c1ccc(NC(=S)NC(=O)c2cccnc2)cc1	47	59	0.062	54	n	70	31	42	27	23	45
CSc1nsc(SCC(=O)Nc2ccc(C(N)=O)cc2)n1	n	n	n	n	n	x	x	x	x	x	x
SMILES	phage Ecoli inh	AddAB inh	E coli growth-1	E coli growth-2	Tat transport	AddAB confirm	RecBCD counter	Bact viability	RecBCD conf	Ecoli viability	AddAB phage OD
C=CCC1(O)C(=O)N2C(=C1C(=O)OCC)c1ccc3ccccc3c1CC2(C)C (configuration not stated)	n	n	n	n	n	x	x	x	x	x	x
O=C(COC(=O)c1cc(Br)ccc1O)NCCC1=CCCCC1	n	x	x	x	x	x	x	x	x	x	x
O=C(Nc1ccc(Br)cc1)Nc1cnccn1	n	x	n	x	n	x	x	x	x	x	x
O=C(Cn1cnc2ccccc21)Nc1ccc2c(c1)OCCCO2	16	17	n	13	n	23	16	n	12	n	n
COC(=O)C(C)NC(=S)N1CCN(c2c(F)cc3c(=O)c(C(=O)O)cn(C4CC4)c3c2OC)CC1C (configuration not stated)	99	103	0.067	102	n	102	100	102	104	104	104
O=[N+]([O-])c1cc(Cl)c2cccnc2c1O	52	68	0.067	62	n	63	70	63	78	79	63
Nc1nc(N)c2cc(Sc3ccc4ccccc4c3)ccc2n1	63	98	0.079	102	x	98	72	94	70	65	95
O=[N+]([O-])c1cc(F)c2cccnc2c1O	40	53	0.083	54	n	50	49	41	53	53	48
CC(=O)Nc1ccc(S(=O)(=O)NCCC(=O)NCCCc2ccccc2)cc1	n	n	n	n	n	x	x	x	x	x	x
O=C1c2ccccc2C(=O)c2[nH]c(=O)[nH]c21	16	15	0.41	10	n	17	17	n	15	n	29
Cc1ccc(CC(NC(=O)c2ccccc2)C(=O)NC(Cc2ccccc2)C(=O)O)cc1 (configuration not stated)	n	n	n	n	n	x	x	x	x	x	x
